According to ChEMBL document CHEMBL1961873, “Compounds: GSK PKIS; Assays: Nanosyn kinase panel” (2012):

Key:
[1] = target: Sphingosine kinase 1 (Homo sapiens) (UniProt Q9NYA1); details: at 1 µM;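 note: mean SPHK1 inhibition value reported from the GSK PKIS kinase panel screen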
[2] = target: T1, Sphingosine kinase 2 (Homo sapiens) (UniProt Q9NRA0); details: at 0.1 µM
T1 sequence (whole entry): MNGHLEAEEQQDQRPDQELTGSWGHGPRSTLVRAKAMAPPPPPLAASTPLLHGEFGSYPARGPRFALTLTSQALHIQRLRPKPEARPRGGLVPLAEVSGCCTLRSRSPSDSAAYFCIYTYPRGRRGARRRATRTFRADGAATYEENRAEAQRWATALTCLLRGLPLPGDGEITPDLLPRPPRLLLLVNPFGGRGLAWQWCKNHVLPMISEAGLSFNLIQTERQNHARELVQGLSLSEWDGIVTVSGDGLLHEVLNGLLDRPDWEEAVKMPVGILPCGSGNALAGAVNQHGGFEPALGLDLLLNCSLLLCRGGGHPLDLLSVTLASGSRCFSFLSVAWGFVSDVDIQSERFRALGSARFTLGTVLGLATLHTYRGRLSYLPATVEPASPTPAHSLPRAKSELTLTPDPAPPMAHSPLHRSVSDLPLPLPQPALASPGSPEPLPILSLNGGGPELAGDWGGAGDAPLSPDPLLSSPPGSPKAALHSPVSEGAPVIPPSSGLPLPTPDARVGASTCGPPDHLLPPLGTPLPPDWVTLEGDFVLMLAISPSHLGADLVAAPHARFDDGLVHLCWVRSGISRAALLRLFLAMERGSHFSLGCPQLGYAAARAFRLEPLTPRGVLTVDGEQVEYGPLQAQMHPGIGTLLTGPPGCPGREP

[3] = target: T1, Sphingosine kinase 2 (Homo sapiens); details: at 1 µM
[4] = target: Casein kinase II subunit alpha (Homo sapiens) (UniProt P68400); details: at 0.1 µM
Casein kinase II subunit alpha (Homo sapiens), sequence (P68400 whole entry, looked up): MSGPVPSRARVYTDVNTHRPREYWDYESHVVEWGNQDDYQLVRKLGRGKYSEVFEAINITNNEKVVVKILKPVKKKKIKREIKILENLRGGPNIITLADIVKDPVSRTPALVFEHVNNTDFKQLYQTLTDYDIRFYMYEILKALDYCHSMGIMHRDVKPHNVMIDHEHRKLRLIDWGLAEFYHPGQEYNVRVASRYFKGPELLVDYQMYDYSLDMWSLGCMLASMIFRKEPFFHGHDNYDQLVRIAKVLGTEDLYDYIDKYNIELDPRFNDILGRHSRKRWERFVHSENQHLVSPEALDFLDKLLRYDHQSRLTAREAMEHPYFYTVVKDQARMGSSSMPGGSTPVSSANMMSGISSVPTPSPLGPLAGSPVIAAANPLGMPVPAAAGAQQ

[5] = target: Casein kinase II subunit alpha (Homo sapiens) (UniProt P68400); details: at 1 µM
[6] = target: T2, Inhibitor of nuclear factor kappa-B kinase subunit alpha (Homo sapiens) (UniProt O15111); details: at 0.1 µM
T2 sequence (whole entry): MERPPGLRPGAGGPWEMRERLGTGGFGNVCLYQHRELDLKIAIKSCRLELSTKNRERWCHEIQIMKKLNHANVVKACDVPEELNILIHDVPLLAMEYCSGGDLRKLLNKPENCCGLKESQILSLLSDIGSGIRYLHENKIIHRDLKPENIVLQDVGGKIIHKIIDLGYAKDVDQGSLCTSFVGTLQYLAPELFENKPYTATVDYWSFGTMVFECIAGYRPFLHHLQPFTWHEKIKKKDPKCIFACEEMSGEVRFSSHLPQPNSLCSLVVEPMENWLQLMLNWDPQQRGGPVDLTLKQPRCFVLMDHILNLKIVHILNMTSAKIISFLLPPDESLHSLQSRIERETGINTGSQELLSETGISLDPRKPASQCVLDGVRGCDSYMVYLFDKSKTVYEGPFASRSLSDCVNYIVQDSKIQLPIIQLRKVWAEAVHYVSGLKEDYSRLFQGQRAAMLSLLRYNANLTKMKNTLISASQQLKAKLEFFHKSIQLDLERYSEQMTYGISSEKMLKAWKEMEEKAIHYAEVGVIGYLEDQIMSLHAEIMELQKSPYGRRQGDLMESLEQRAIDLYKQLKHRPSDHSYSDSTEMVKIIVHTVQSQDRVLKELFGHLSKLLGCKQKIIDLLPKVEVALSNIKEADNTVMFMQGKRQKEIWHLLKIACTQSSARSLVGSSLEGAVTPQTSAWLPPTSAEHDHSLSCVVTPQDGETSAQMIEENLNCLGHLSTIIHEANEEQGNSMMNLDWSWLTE

[7] = target: T2, Inhibitor of nuclear factor kappa-B kinase subunit alpha (Homo sapiens); details: at 1 µM
[8] = target: T3, Inhibitor of nuclear factor kappa-B kinase subunit beta (Homo sapiens) (UniProt O14920); details: at 0.1 µM
T3 sequence (whole entry): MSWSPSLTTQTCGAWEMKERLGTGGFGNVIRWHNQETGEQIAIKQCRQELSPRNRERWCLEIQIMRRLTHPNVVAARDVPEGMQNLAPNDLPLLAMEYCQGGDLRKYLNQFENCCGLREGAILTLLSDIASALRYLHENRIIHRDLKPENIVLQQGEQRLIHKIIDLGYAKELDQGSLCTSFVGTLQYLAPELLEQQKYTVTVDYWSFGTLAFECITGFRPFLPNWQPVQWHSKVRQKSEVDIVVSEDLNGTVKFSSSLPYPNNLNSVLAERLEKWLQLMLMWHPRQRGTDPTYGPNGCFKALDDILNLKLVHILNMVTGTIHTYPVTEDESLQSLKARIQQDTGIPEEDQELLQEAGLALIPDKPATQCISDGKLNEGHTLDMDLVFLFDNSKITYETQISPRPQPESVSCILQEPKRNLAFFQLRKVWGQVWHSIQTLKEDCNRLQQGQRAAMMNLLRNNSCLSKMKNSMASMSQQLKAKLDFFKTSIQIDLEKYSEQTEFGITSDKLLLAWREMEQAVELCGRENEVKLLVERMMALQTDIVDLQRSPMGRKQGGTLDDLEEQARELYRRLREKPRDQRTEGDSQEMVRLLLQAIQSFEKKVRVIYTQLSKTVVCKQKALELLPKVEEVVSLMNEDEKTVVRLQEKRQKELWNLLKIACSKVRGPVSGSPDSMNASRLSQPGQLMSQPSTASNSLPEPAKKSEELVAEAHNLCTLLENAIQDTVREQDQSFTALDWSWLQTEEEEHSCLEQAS

[9] = target: T3, Inhibitor of nuclear factor kappa-B kinase subunit beta (Homo sapiens); details: at 1 µM
[10] = target: T4, Inhibitor of nuclear factor kappa-B kinase subunit epsilon (Homo sapiens) (UniProt Q14164); details: at 0.1 µM
T4 sequence (whole entry): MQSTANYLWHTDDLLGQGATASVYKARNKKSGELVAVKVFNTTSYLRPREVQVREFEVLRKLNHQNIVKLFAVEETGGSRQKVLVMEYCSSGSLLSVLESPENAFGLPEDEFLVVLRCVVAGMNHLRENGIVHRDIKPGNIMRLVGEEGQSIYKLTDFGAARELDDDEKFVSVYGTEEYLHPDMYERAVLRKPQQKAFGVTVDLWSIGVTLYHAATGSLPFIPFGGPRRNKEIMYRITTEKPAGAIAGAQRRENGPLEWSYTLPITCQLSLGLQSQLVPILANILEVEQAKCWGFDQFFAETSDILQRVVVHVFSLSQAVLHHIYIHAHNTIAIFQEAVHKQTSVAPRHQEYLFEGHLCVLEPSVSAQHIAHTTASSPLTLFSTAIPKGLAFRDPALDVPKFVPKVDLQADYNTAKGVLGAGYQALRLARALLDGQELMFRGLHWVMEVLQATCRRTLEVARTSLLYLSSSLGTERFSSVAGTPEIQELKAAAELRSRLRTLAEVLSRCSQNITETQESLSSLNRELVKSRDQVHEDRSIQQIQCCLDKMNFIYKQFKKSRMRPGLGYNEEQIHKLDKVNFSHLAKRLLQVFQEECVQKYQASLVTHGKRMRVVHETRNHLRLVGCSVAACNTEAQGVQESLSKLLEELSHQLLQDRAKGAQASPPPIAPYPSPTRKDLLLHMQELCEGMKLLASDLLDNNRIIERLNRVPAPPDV

[11] = target: T4, Inhibitor of nuclear factor kappa-B kinase subunit epsilon (Homo sapiens); details: at 1 µM
[12] = target: T5, Serine/threonine-protein kinase Nek1 (Homo sapiens) (UniProt Q96PY6); details: at 0.1 µM
T5 sequence (whole entry): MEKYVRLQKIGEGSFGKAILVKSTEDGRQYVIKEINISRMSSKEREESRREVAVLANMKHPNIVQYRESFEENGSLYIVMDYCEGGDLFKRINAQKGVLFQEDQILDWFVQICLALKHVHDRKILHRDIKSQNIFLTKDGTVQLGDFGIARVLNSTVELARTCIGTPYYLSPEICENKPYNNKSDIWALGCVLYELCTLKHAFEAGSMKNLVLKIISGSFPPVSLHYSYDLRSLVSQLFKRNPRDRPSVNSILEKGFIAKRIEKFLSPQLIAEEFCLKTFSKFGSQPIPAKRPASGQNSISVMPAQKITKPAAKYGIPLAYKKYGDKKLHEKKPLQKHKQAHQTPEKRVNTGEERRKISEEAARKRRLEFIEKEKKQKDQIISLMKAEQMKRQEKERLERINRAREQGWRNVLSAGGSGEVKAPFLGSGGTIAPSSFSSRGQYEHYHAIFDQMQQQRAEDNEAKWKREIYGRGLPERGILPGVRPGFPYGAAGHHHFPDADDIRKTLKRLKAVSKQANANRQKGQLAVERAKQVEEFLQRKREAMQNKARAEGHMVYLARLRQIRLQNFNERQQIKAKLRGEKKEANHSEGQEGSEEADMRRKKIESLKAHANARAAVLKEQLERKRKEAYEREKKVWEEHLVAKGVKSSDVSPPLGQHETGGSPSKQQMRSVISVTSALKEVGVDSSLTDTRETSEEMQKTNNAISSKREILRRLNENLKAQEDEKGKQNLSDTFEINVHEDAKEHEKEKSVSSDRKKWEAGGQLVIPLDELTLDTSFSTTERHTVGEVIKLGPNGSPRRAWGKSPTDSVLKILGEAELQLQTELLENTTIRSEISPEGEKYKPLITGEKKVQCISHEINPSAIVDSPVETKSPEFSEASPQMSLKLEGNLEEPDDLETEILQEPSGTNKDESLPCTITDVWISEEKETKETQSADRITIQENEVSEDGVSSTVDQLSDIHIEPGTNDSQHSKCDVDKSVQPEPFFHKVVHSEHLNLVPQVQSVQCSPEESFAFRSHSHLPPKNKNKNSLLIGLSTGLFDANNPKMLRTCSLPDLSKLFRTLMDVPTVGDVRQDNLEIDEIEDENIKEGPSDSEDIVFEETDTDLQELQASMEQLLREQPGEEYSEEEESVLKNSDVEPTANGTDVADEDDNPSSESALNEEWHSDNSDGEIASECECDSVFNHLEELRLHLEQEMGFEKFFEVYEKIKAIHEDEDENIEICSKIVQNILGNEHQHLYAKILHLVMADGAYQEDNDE

[13] = target: T5, Serine/threonine-protein kinase Nek1 (Homo sapiens); details: at 1 µM
[14] = target: T6, Serine/threonine-protein kinase Nek2 (Homo sapiens) (UniProt P51955); details: at 0.1 µM
T6 sequence (whole entry): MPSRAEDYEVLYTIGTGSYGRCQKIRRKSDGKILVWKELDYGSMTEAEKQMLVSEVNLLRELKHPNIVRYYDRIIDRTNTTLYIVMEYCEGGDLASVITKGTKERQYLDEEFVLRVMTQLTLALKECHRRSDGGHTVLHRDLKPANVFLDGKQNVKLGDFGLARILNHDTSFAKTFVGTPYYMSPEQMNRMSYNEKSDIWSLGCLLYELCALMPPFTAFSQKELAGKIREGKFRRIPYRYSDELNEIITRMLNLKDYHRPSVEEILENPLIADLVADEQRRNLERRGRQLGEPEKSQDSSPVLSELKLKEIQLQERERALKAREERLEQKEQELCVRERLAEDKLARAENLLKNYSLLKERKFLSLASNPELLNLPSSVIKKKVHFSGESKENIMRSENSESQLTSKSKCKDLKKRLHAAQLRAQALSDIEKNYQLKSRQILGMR

[15] = target: T6, Serine/threonine-protein kinase Nek2 (Homo sapiens); details: at 1 µM
[16] = target: Serine/threonine-protein kinase Nek6 (Homo sapiens) (UniProt Q9HC98); details: at 0.1 µM
Serine/threonine-protein kinase Nek6 (Homo sapiens), sequence (Q9HC98 whole entry): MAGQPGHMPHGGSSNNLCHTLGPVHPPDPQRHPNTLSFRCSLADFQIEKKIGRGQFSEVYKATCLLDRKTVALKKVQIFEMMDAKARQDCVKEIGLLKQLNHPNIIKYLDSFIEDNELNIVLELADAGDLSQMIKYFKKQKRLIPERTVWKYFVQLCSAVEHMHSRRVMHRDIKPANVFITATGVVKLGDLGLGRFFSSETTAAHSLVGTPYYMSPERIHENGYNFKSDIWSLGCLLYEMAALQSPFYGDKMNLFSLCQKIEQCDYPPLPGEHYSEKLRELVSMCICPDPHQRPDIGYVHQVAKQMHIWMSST

[17] = target: Serine/threonine-protein kinase Nek6 (Homo sapiens) (UniProt Q9HC98); details: at 1 µM
[18] = target: Serine/threonine-protein kinase Nek7 (Homo sapiens) (UniProt Q8TDX7); details: at 0.1 µM
Serine/threonine-protein kinase Nek7 (Homo sapiens), sequence (Q8TDX7 whole entry, looked up): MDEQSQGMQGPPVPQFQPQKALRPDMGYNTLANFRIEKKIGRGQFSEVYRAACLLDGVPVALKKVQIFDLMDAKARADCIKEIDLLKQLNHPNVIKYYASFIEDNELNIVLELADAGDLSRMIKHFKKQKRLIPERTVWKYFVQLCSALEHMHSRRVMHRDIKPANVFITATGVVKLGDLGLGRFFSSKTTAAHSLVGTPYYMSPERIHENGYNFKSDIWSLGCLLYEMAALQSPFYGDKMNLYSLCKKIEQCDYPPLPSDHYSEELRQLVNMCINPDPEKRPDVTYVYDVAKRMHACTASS

[19] = target: Serine/threonine-protein kinase Nek7 (Homo sapiens) (UniProt Q8TDX7); details: at 1 µM
[20] = target: T7, Serine/threonine-protein kinase Nek9 (Homo sapiens) (UniProt Q8TD19); details: at 0.1 µM;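 note: reported value is the mean percent inhibition of NEK9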
T7 sequence (whole entry): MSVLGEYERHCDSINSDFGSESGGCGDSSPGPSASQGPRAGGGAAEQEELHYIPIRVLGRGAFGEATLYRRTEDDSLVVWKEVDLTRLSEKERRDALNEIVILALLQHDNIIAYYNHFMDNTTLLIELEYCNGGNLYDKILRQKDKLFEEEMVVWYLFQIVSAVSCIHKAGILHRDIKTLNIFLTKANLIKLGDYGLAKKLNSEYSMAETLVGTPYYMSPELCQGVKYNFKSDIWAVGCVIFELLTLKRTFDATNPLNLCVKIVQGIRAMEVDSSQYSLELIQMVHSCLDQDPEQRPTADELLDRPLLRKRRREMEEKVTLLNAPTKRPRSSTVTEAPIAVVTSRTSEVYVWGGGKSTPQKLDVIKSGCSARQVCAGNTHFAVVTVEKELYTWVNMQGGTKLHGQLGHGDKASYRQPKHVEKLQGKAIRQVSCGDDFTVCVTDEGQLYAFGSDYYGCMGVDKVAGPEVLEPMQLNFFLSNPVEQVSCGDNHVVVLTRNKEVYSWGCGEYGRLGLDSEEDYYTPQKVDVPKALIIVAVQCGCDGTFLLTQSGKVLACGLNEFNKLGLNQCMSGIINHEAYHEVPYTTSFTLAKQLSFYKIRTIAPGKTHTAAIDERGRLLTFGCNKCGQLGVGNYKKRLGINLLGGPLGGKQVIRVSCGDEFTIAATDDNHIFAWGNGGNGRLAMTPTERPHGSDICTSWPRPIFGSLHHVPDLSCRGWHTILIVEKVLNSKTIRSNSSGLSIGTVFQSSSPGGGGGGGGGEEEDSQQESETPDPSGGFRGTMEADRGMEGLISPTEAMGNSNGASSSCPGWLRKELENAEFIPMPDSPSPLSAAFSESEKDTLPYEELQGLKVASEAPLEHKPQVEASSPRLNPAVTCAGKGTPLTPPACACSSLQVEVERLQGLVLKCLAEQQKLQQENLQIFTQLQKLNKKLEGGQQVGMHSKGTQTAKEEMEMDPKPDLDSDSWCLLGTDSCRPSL

Sphingosine kinase 1 (Homo sapiens), sequence (Q9NYA1 whole entry): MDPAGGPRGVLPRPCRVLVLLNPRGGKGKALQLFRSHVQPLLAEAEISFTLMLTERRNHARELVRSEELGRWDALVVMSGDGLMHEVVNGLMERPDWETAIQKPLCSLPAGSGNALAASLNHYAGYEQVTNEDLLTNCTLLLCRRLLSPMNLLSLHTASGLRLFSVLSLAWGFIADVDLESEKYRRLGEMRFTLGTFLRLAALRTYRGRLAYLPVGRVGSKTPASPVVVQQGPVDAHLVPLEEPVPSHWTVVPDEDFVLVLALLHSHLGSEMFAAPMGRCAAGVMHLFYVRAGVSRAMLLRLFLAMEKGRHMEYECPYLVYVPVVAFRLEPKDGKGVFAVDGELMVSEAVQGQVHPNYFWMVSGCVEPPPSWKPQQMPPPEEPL

SMILES	inhibition [1] [%]	inhibition [2] [%]	inhibition [3] [%]	inhibition [4] [%]	inhibition [5] [%]	inhibition [6] [%]	inhibition [7] [%]	inhibition [8] [%]	inhibition [9] [%]	inhibition [10] [%]	inhibition [11] [%]	inhibition [12] [%]	inhibition [13] [%]	inhibition [14] [%]	inhibition [15] [%]	inhibition [16] [%]	inhibition [17] [%]	inhibition [18] [%]	inhibition [19] [%]	inhibition [20] [%]
COc1ccc2cc(-c3c(-c4ccncc4)nc(-c4ccc([S+](C)[O-])cc4C)n3C)ccc2c1 (stereo not given)	5.11	0.43	0.76	2.77	3.85	-4.94	-5.55	-0.05	-2.53	-2.45	-2.02	0.36	0.54	-0.64	-0.11	0.58	1.1	2.37	0.01	3.4
COc1ccc2cc(-c3c(-c4ccncc4)nc(-c4ccc(S(C)(=O)=O)cc4C)n3C)ccc2c1	-0.37	-0.27	4.01	3.63	4.57	-0.1	3.23	6.82	7.83	6.25	7.25	3.37	4.4	5.82	4.5	0.49	4.51	5.77	4.57	6.52
CCN(CC)Cc1ccc(Nc2nccc(-c3cnn4ncccc34)n2)cc1	7.74	4.29	2.72	10.9	31.1	3.66	34.9	7.57	17.5	8.95	17.8	2.8	4.48	4.07	3.41	1.02	-0.16	3.37	9.4	6.44
